Experimental findings from paper PMC12820563, “FoxP3 forms a head-to-head dimer in vivo and stabilizes its multimerization on adjacent microsatellites” are described below.

Whole data set: some 16,000 sequences, median “rpm ratio (pull-down/input)” near 0.5, cut for the highest 2% near 5.5. This excerpt belongs to a sample that is enriched for the highest values.

This assay deals with T1, MBP-FoxP3dN (Mus musculus, UniProt Q99JB6 188-423).
T1 sequence: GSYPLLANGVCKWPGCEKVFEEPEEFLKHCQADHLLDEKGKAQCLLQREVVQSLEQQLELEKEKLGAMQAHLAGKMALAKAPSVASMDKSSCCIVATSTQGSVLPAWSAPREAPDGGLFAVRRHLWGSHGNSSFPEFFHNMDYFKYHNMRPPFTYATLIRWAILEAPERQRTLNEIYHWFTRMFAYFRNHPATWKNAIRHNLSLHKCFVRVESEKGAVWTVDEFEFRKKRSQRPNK
Briefly: PD-seq (MBP pull-down with sequencing); 20 mM Tris-HCl pH 7.5, 100 mM NaCl, 1.5 mM MgCl2, 0.4 uM protein, 0.1 uM dsDNA library, 30 min, room temperature, amylose pull-down; high values mean tight binding. The note with it: protein: recombinant; tags: His6-MBP; chain copies: 2; dsDNA, one strand shown. The gist of the method:
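Mouse FoxP3 or FoxP1 fragment lacking the N-terminus, His6-MBP-tagged and expressed in E. coli, was incubated at 0.4 µM with 0.1 µM Klenow-filled degenerate double-stranded DNA library for 30 min at room temperature in Tris pH 7.5 buffer with NaCl and MgCl2. Complexes captured on amylose resin were washed three times and their DNA sequenced on Illumina. Binding is reads-per-million enrichment of pull-down over input, replicates pooled.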
As for “GATGATTGTTCTCCCAGCTGATGAATTAGTACAGTCGAGTAAACAAATTTTCCTAATCTTTCTGTTCAAGCGCCATCTAC”, the binding signal was 0.484 RPM ratio (pull-down/input).

With “GATGATTGTTCTCCCAGCTGATGAATTCATTGAATCGAGTAAACAAATTTTCCTAATCTTTCTGTTCAAGCGCCATCTAC”, the binding signal is 0.267 RPM ratio (pull-down/input).

For “GATGATTGTTCTCCCAGCTGATGAATTTATGTTGTCGAGTAAACAAATTTTCCTAATCTTTCTGTTCAAGCGCCATCTAC”, the binding signal was 4.93 RPM ratio (pull-down/input).

For the sequence “GATGATTGTTCTCCCAGCTGATGAATTCAAAACCTCGAGTAAACAAATTTTCCTAATCTTTCTGTTCAAGCGCCATCTAC”, the binding signal is 0.276 RPM ratio (pull-down/input).

As to “GATGATTGTTCTCCCAGCTGATGAATTTCCACGTTCGAGTAAACAAATTTTCCTAATCTTTCTGTTCAAGCGCCATCTAC”, the binding signal was 0.311 RPM ratio (pull-down/input).

For “GATGATTGTTCTCCCAGCTGATGAATTGGCGTCCTCGAGTAAACAAATTTTCCTAATCTTTCTGTTCAAGCGCCATCTAC”, the binding signal was 1.06 RPM ratio (pull-down/input).

As for “GATGATTGTTCTCCCAGCTGATGAATTGATGCAATCGAGTAAACAAATTTTCCTAATCTTTCTGTTCAAGCGCCATCTAC”, the binding signal is 5.86 RPM ratio (pull-down/input).

In the case of “GATGATTGTTCTCCCAGCTGATGAATTCACTAAATCGAGTAAACAAATTTTCCTAATCTTTCTGTTCAAGCGCCATCTAC”, the binding signal is 0.211 RPM ratio (pull-down/input).

For “GATGATTGTTCTCCCAGCTGATGAATTTTTAGGATCGAGTAAACAAATTTTCCTAATCTTTCTGTTCAAGCGCCATCTAC”, the binding signal was 0.222 RPM ratio (pull-down/input).

For the sequence “GATGATTGTTCTCCCAGCTGATGAATTCTGTTTATCGAGTAAACAAATTTTCCTAATCTTTCTGTTCAAGCGCCATCTAC”, the binding signal is 7.92 RPM ratio (pull-down/input).

In the case of “GATGATTGTTCTCCCAGCTGATGAATTTTTAGCCTCGAGTAAACAAATTTTCCTAATCTTTCTGTTCAAGCGCCATCTAC”, the binding signal was 0.414 RPM ratio (pull-down/input).

Turning to “GATGATTGTTCTCCCAGCTGATGAATTTTTTTACTCGAGTAAACAAATTTTCCTAATCTTTCTGTTCAAGCGCCATCTAC”, the binding signal is 0.35 RPM ratio (pull-down/input).

Consider “GATGATTGTTCTCCCAGCTGATGAATTATGTTATTCGAGTAAACAAATTTTCCTAATCTTTCTGTTCAAGCGCCATCTAC”, for which the binding signal was 7.23 RPM ratio (pull-down/input).

Regarding “GATGATTGTTCTCCCAGCTGATGAATTAGGTGGCTCGAGTAAACAAATTTTCCTAATCTTTCTGTTCAAGCGCCATCTAC”, the binding signal is 0.625 RPM ratio (pull-down/input).

Turning to “GATGATTGTTCTCCCAGCTGATGAATTACGCATCTCGAGTAAACAAATTTTCCTAATCTTTCTGTTCAAGCGCCATCTAC”, the binding signal is 7.33 RPM ratio (pull-down/input).

Consider “GATGATTGTTCTCCCAGCTGATGAATTTGCGGCATCGAGTAAACAAATTTTCCTAATCTTTCTGTTCAAGCGCCATCTAC”, for which the binding signal was 1.14 RPM ratio (pull-down/input).

“GATGATTGTTCTCCCAGCTGATGAATTATTCAGATCGAGTAAACAAATTTTCCTAATCTTTCTGTTCAAGCGCCATCTAC”: the binding signal is 0.24 RPM ratio (pull-down/input).

As to “GATGATTGTTCTCCCAGCTGATGAATTCAGGCGATCGAGTAAACAAATTTTCCTAATCTTTCTGTTCAAGCGCCATCTAC”, the binding signal is 0.508 RPM ratio (pull-down/input).

Regarding “GATGATTGTTCTCCCAGCTGATGAATTGGGCAGCTCGAGTAAACAAATTTTCCTAATCTTTCTGTTCAAGCGCCATCTAC”, the binding signal is 0.963 RPM ratio (pull-down/input).

With “GATGATTGTTCTCCCAGCTGATGAATTACGAAAGTCGAGTAAACAAATTTTCCTAATCTTTCTGTTCAAGCGCCATCTAC”, the binding signal was 0.214 RPM ratio (pull-down/input).

Turning to “GATGATTGTTCTCCCAGCTGATGAATTCCGCCTTTCGAGTAAACAAATTTTCCTAATCTTTCTGTTCAAGCGCCATCTAC”, the binding signal is 5.55 RPM ratio (pull-down/input).

As for “GATGATTGTTCTCCCAGCTGATGAATTTTGTTCCTCGAGTAAACAAATTTTCCTAATCTTTCTGTTCAAGCGCCATCTAC”, the binding signal was 1.64 RPM ratio (pull-down/input).

Regarding “GATGATTGTTCTCCCAGCTGATGAATTTCTGTTGTCGAGTAAACAAATTTTCCTAATCTTTCTGTTCAAGCGCCATCTAC”, the binding signal is 1.28 RPM ratio (pull-down/input).

For the sequence “GATGATTGTTCTCCCAGCTGATGAATTATAACCGTCGAGTAAACAAATTTTCCTAATCTTTCTGTTCAAGCGCCATCTAC”, the binding signal was 0.364 RPM ratio (pull-down/input).

Consider “GATGATTGTTCTCCCAGCTGATGAATTGTTTGCTTCGAGTAAACAAATTTTCCTAATCTTTCTGTTCAAGCGCCATCTAC”, for which the binding signal is 6.19 RPM ratio (pull-down/input).

Consider “GATGATTGTTCTCCCAGCTGATGAATTGTCTTGCTCGAGTAAACAAATTTTCCTAATCTTTCTGTTCAAGCGCCATCTAC”, for which the binding signal was 0.461 RPM ratio (pull-down/input).

Take “GATGATTGTTCTCCCAGCTGATGAATTTGTCATTTCGAGTAAACAAATTTTCCTAATCTTTCTGTTCAAGCGCCATCTAC”: the binding signal is 5.68 RPM ratio (pull-down/input).

Consider “GATGATTGTTCTCCCAGCTGATGAATTCTTTTGTTCGAGTAAACAAATTTTCCTAATCTTTCTGTTCAAGCGCCATCTAC”, for which the binding signal was 0.487 RPM ratio (pull-down/input).

On to “GATGATTGTTCTCCCAGCTGATGAATTCGCATTTTCGAGTAAACAAATTTTCCTAATCTTTCTGTTCAAGCGCCATCTAC”, for which the binding signal was 4.25 RPM ratio (pull-down/input).

As for “GATGATTGTTCTCCCAGCTGATGAATTATGTAATTCGAGTAAACAAATTTTCCTAATCTTTCTGTTCAAGCGCCATCTAC”, the binding signal is 3.03 RPM ratio (pull-down/input).

For “GATGATTGTTCTCCCAGCTGATGAATTGGTTAACTCGAGTAAACAAATTTTCCTAATCTTTCTGTTCAAGCGCCATCTAC”, the binding signal is 0.469 RPM ratio (pull-down/input).
